Results reported in PubChem BioAssay AID977624 (Broad Institute, 2014).
Among all 1,800 compounds or so, fewer than 10 were called active. Not shown: some 44% with an inconclusive outcome. A selection follows. Unmarked numbers belong to inactive results.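 Rule for the calls: active = compound lowering the normal-ribosome reporter at least twice as much as the humanized-ribosome reporter, growth loss under a set limit; inconclusive = no clear call, values can overlap the other calls; inactive = the rest.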

Experiment: wild-type E. coli growth inhibition versus h34 humanized strain – h34 mutant RFP, wild-type GFP, cherry-pick, dose response (AID 977624)
Conditions: fluorescence, 24 h; series mostly up to 50 µM; activity change, negative = inhibition: at the top concentration

| Compound | activity change, negative = inhibition |
| --- | --- |
| O=C1CN(C(=O)c2ccc(Cl)c(S(=O)(=O)N3CCc4ccccc43)c2)c2ccccc2N1 | -16.3 |
| COc1ccccc1C1CCN(C(=O)c2ccco2)CC1 | 1.26 |
| Cc1ccccc1SCC(=O)OCC(=O)Nc1sccc1C(N)=O | -4.25 |
| COc1ccc(-c2csc3ncn(-c4ccc(C)cc4)c(=O)c23)cc1OC | -1.06 |
| O=C(COC(=O)C12CC3CC(CC(O)(C3)C1)C2)NCCc1ccc(Cl)cc1 | -6.89 |
| CCCc1c(C(=O)Nc2ccc(OC)cc2)cnn1-c1ccccc1 | 2.81 |
| C=CCn1c(SCC(=O)Nc2ccc3c(c2)OCCO3)nnc1-c1ccco1 | 9.63 |
| C[C@@H]1CCCCO[C@H](CN(C)C(=O)CCCN(C)C)[C@@H](C)CN([C@@H](C)CO)C(=O)c2cc(NC(=O)Nc3cccc4ccccc34)ccc2O1 | 14.5 |
| CCn1nc(Cc2cccc3ccccc23)c(C#N)c1N | 3.35 |
| O=S(=O)(NCC1CCCO1)c1ccc(-c2ccc(Cl)cc2)cc1 (stereo unspecified) | 4.09 |
| Cc1ccccc1COc1ccc(-c2nn[nH]n2)cc1 | -23.7 |
| CCc1ccc2[nH]c(C(=O)Nc3ccc4c(c3)OCO4)cc2c1 | -7.02 |
| COc1ccc(Cl)cc1NC(=O)C1Cc2ccccc2CN1S(C)(=O)=O (stereo unspecified) | -7.55 |
| CC(C)(C)c1ccc(-c2noc(CCC(=O)NCc3ccco3)n2)cc1 | 15.9 |
| CN(Cc1nnc(-c2ccc(F)cc2)o1)c1ccccc1 | 11 |
| Cc1ccc(Cn2cnc3ccccc32)cc1 | -11.1 |
| O=C(CSc1ccc(-c2cccnc2)nn1)N1CCCc2ccccc21 | 14 |
| O=C1c2ccccc2C(c2nnnn2C2CCCCC2)N1CCc1ccc(O)cc1 (stereo unspecified) | -3.75 |
| CCOC(=O)C1CCCN(Cc2c(Cl)cccc2Cl)C1 (stereo unspecified) | 7.89 |
| CCOc1ccc2nc(SCC(=O)Nc3nonc3C)[nH]c2c1 | -3.18 |
| CCCCCc1nnc(NC(=O)C2COc3ccccc3O2)s1 (stereo unspecified) | -0.194 |
| O=C(Cc1cccc(NC(=O)C2CCCN(C(=O)CCc3ccccc3)C2)c1)Nc1cccc(C(=O)N2CCCCC2)c1 (stereo unspecified) | 6.52 |
| CCN(CC)CCn1c(SCC(=O)Nc2cccc(OC)c2)nc2c(sc3ccccc32)c1=O | -8.25 |
| COc1ccccc1CCNC(=O)c1cccc(NC(=O)CC2SC(N3CCCCC3)=NC2=O)c1 (stereo unspecified) | -6.49 |

| Compound | activity change, negative = inhibition |
| --- | --- |
| Cc1cc(C(=O)COC(=O)CNC(=O)c2ccccc2)c(C)n1CC1CCCO1 (stereo unspecified) | -4.93 |
| COc1ccc(NC(=O)c2cccc(Oc3ccc([N+](=O)[O-])cc3Cl)c2)cc1 | 13 |
| Cc1ccc(S(=O)(=O)Nc2ccc3c(c2)C(=O)N([C@@H](C)CO)C[C@@H](C)[C@H](CN(C)C(=O)c2ccccc2)OCCCC[C@@H](C)O3)cc1 | 4.34 |
| CCOc1ccc(CN(C)C(=O)c2ccc(NS(=O)(=O)c3ccc4[nH]c(=O)[nH]c4c3)cc2)cc1 | 0.841 |
| CCc1nc2ccccc2n1CCc1ccccc1 | -4.63 |
| CCc1cc(C(=O)N2CCCC(C(=O)c3cccc4ccccc34)C2)n(C)n1 (stereo unspecified) | 0.908 |
| C=C(C)Cn1c(=O)c2c(nc3n2CCCN3Cc2ccccc2)n(C)c1=O | 9.19 |
| O=C(O)CCN(Cc1ccccc1)S(=O)(=O)c1ccccc1Cl | 14.4 |
| NC(=O)CSc1nc2cc([N+](=O)[O-])ccc2n1-c1cccc(C(F)(F)F)c1 | 11.7 |
| CCC(C(=O)NCCc1ccc(C)cc1)n1nc(C)c2c(C)n(-c3ccccc3)nc2c1=O (stereo unspecified) | -1.52 |
| CCOc1ccccc1OCCCC(=O)N1CCN(S(=O)(=O)c2cc(F)ccc2F)CC1 | -10.4 |
| CN(Cc1ccc(F)cc1)C(=O)CN1CCN(S(=O)(=O)c2ccc3c(c2)OCCCO3)CC1 | 2.79 |
| Cc1cccc(-c2nsc(SCC(=O)NCC3CCCO3)n2)c1 (stereo unspecified) | 13.9 |
| Cc1cc(C)n2nc(C(=O)Nc3cccc(S(=O)(=O)N(C)c4ccccc4)c3)nc2n1 | -1.19 |
| CC(=O)c1ccc(N2CCN(C(=O)C3CCN(S(=O)(=O)c4ccc5c(c4)CC(C)N5C(C)=O)CC3)CC2)cc1 (stereo unspecified) | -7.8 |
| Cc1cc(C)c(NC(=O)C(C)c2cccc(C(=O)c3ccccc3)c2)c(C)c1 (stereo unspecified) | -10.5 |
| COCC#Cc1ccc2c(c1)O[C@H](CN(C)C(=O)c1ccccc1)[C@@H](C)CN([C@H](C)CO)S2(=O)=O | 4.68 |
| C=CCn1c(SCc2n[nH]c(=S)n2-c2ccccc2)nnc1-c1ccccc1 | -5.43 |
| CC(=O)c1ccccc1OCCOCCOCCOc1ccccc1C(C)=O | 7.68 |
| Brc1ccccc1CN1CCC(Cc2ccccc2)CC1 | -3.84 |
| CCn1cc(CCC(=O)NCCc2ccccc2)c2ccccc21 | -11.8 |
| COc1ccccc1N(C)S(=O)(=O)c1ccc(Cl)c(C(=O)NC2=NCCS2)c1 | -3.78 |
| O=C(COC(=O)CNC(=O)c1ccc(F)cc1)Nc1cccc(S(=O)(=O)N2CCCC2)c1 | 13.5 |
| COC(=O)c1ccc2nc(-c3cccc(Br)c3)c(Cc3ccsc3)n2c1 | 4.56 |

| Compound | activity change, negative = inhibition |
| --- | --- |
| COc1cccc(C(=O)C2CCCN(C/C=C/c3ccccc3OC)C2)c1 (stereo unspecified) | 5.82 |
| O=C(NCc1ccccc1)c1cc(S(=O)(=O)N2CCCCC2)ccc1N1CCOCC1 | -1.63 |
| CC(=O)c1c(N2CCOCC2)nc2ccc(Cl)cc2c1-c1ccccc1 | 11.3 |
| O=C(NCc1nnnn1-c1ccc(Cl)cc1)c1ccc([N+](=O)[O-])o1 | -13.2 |
| O=C(CCC(=O)N1CCN(c2ccc(F)cc2)CC1)N1CCN(c2ccc(F)cc2)CC1 | -3.59 |
| COc1cccc(-c2ccc(SCc3ccccn3)nn2)c1 | 1.75 |
| CCC(C(=O)NC1CCCC1)n1c(-c2ccnc3ccccc23)nc2ccccc21 (stereo unspecified) | -2.18 |
| C=CCNC(=O)c1ccccc1CCc1ccccc1 | 9.97 |
| C=CCN(CC(O)c1cccc([N+](=O)[O-])c1)C(C)CCc1ccccc1 (stereo unspecified) | -21.3 |
| CO[C@@H]1CN(C)C(=O)c2cc(NC(=O)C3CCCC3)ccc2OC[C@@H](C)N(C(=O)Nc2ccc(C(F)(F)F)cc2)C[C@H]1C | 5.42 |
| COc1ccc(OC)c(CN2CCCC(C(=O)c3ccccc3SC)C2)c1 (stereo unspecified) | 7.44 |
| CCN1CCN(c2c(Cl)cccc2NC(=O)c2ccc([N+](=O)[O-])o2)CC1 | -9.62 |
| CCN(C(=O)CSc1cc(C)c2ccc(OC)cc2n1)C1CCS(=O)(=O)C1 (stereo unspecified) | -4.12 |
| Cc1noc(NS(=O)(=O)c2ccc(NC(=O)c3cc(-c4ccccc4Cl)nc4ccccc34)cc2)c1C | -2.62 |
| O=C(COC(=O)C1CC1)Nc1nc(-c2ccc(F)c(F)c2)cs1 | -5.56 |
| COc1cccc(NC(=O)c2ccc(C(=O)c3ccccc3)o2)c1 | -3.61 |
| COc1ccc(C(=O)C2CCCN(C(=O)c3noc4c3CCCC4)C2)cc1F (stereo unspecified) | 9.37 |
| COc1ccc(C(=O)N(c2ccccc2)c2nccc3ccccc23)cc1OC | 6.84 |
| COc1ccc(C2CC(=O)CCN2S(=O)(=O)c2ccc(C)cc2)cc1 (stereo unspecified) | -6.06 |
| O=C(NCc1ccc(S(=O)(=O)Nc2ccccc2Cl)s1)c1ccccc1 | 3.75 |
| Cc1ccc(C)c(-c2[nH]ncc2CN2CCCC(CO)(Cc3ccccc3C)C2)c1 (stereo unspecified) | 0.321 |
| Cc1nn(-c2cccc(Cl)c2)nc1C(=O)O | -8.21 |
| CC1CCN(c2ccc3nnc(CCC(=O)Nc4cccc(F)c4)n3n2)CC1 | -8.21 |
| O=C1c2ccccc2NC(c2ccc(-c3cccc([N+](=O)[O-])c3)o2)N1O (stereo unspecified) | -11.5 |

| Compound | activity change, negative = inhibition |
| --- | --- |
| COc1ccc(OC)c(-c2csc(NC(=O)C3COc4ccccc4O3)n2)c1 (stereo unspecified) | -3.69 |
| COc1ccc(-n2nc3cc(N)c(Br)cc3n2)cc1 | -3.96 |
| CN1C(=O)c2cc(NC(=O)c3cccc(F)c3)ccc2OC[C@H]2O[C@@H](CC(=O)N3CCc4ccccc4C3)CC[C@@H]21 | -5.65 |
| Brc1cc2c(cc1Br)OCCOCCOCCO2 | 3.87 |
| COC(=O)CC#C[C@H](C)[C@@H](NS(=O)(=O)c1ccc([N+](=O)[O-])cc1)C(C)(C)C | 14.2 |
| Cc1cc(C(=O)NCCC2=CCCCC2)ccc1[N+](=O)[O-] | -3.82 |
| CN(C)S(=O)(=O)c1ccc(Cl)c(C(=O)OCC(=O)NC(=O)c2cccn2C)c1 | 7.26 |
| COC(=O)c1cc(S(=O)(=O)NCc2ccc3c(c2)OCO3)cn1C | 0.059 |
| Cc1ccc(-c2cc(-c3ccc(C)cc3)[n+](-c3ccc(C(=O)[O-])cc3)c(-c3ccc(C)cc3)c2)cc1 | 11 |
| CC(=O)Nc1ccc(NS(=O)(=O)c2ccc(Cl)s2)cc1 | 2.3 |
| CN(c1ccc(C(=O)NCc2cccs2)cc1)S(=O)(=O)c1ccccc1 | -3 |
| CCn1nc(C(=O)OCc2cccc(S(=O)(=O)N(C)C)c2)c2ccccc2c1=O | 3.66 |
| COc1cccc(NC(=O)CSc2nc3c(sc4ccccc43)c(=O)n2CCN(C)C)c1 | 10.7 |
| O=C(CC1C(=O)NCCN1CC1CCCCC1)NCc1ccc(F)cc1F (stereo unspecified) | 5.47 |
| CC(=O)N1CCN(c2nc(-c3cccs3)nc3ccccc23)CC1 | -6.03 |
| COc1ccc(NC(=O)c2sccc2-n2cccc2)cc1 | 7.88 |
| O=C(Cc1ccc(NC(=O)C2CCCN(C(=O)CCc3ccccc3)C2)cc1)Nc1cccc(C(=O)N2CCCC2)c1 (stereo unspecified) | 2.02 |
| COc1ccc(Nc2nc(NCCO)nc(N3CCCC3)n2)cc1 | -2.08 |
| CC(C)[C@H](NC(=O)c1ccc([N+](=O)[O-])cc1Cl)C(=O)N1CCN(C/C=C/c2ccccc2)CC1 | -11.6 |
| COc1ccccc1NC(=O)CN1CCSc2ccccc21 | -10.7 |
| O=C(NCc1ccccc1Cl)[C@H]1CCCN1C(=O)[C@H]1CCCN1C(=O)c1cccc2ccccc12 | 0.914 |
| CC1(C(=O)Nc2ccc3c(c2)OCCO3)CSCC(=O)N1CCOc1ccccc1 (stereo unspecified) | 6.15 |
| O=S(=O)(c1cnc(Cl)c(Cl)c1)N1CCCc2ccccc21 | 2.93 |
| CCOC(=O)C1(CCCc2ccccc2)CCN(C(=O)CCn2cncn2)CC1 | 11.3 |
